Inconclusive results are not listed. Activity calls are given as the source filed them. Calls follow the shape of the full dose curve.

The target of the test is cAMP-dependent protein kinase catalytic subunit alpha (Homo sapiens) (UniProt P17612). In words: Protein Kinase A (PKA-HiBiT) enzymatic inhibition screen - Functional assay. The conditions noted are these: luminescence; series mostly up to 57.5 µM; activity change, negative = inhibition: at the top concentration. In a few lines:
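Kinase-Glo Plus luminescence reported remaining ATP after a 3 h room-temperature kemptide phosphorylation. The reaction used 10 nM PKA-N-HiBiT and 87.5 uM ATP, after 30 min compound preincubation; DMSO neutral, H-89 positive.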
For the compound `Cc1cccc(C)c1-n1c(=O)c2cnc(Nc3ccc(N4CCN(C)CC4)cc3)nc2n2c3ccccc3nc12`, the “activity change, negative = inhibition” value is 8.73% (inactive). On the same count and under the same terms, next, `C=CC(=O)Nc1cccc(Oc2nc(Nc3ccc(N4CCN(C)CC4)cc3OC)ncc2Cl)c1`: 8.93% (inactive). Still for that read-out and setting: next, `O=C(NCCO)c1cccc(-c2cc(Nc3ccc(OC(F)(F)F)cc3)ncn2)c1`: 9.23% (inactive); `CCn1c(=O)c(-c2ccc(Cl)cc2Cl)cc2cnc(Nc3ccc(N4CCNCC4)c(F)c3)nc21`: 3.24% (inactive); `COc1cc(N2CCN(C)CC2)ccc1Nc1nc(N)c(C(=O)c2c(Cl)cccc2Cl)s1`: 8.96% (inactive).

Take `COc1cc2c(Oc3ccc4[nH]c(C)cc4c3F)ncnc2cc1OCCCN1CCCC1`: the “activity change, negative = inhibition” value is 8.67% (inactive). On the same count and under the same terms, the result for `Cc1ccccc1-n1c([C@H](C)Nc2nc(N)nc3nc[nH]c23)nc2cccc(C)c2c1=O` reads 9.05% (inactive); that for `CNC(=O)c1ccccc1Sc1ccc2c(/C=C/c3ccccn3)n[nH]c2c1`, 8.89% (inactive). Take `Nc1nc(NCCNc2ncc(-n3ccnc3)c(-c3ccc(Cl)cc3Cl)n2)ccc1[N+](=O)[O-]`: the “activity change, negative = inhibition” value is 8.87% (inactive). `CN(c1ncccc1CNc1nc(Nc2ccc3c(c2)CC(=O)N3)ncc1C(F)(F)F)S(C)(=O)=O`: the Potency is 24.3 µM (active). Turning to `Cc1cc(F)ccc1-c1nc(NCCN=C(N)NC#N)nc2c1ccc(=O)n2-c1c(F)cccc1F`, the “activity change, negative = inhibition” value was 8.78% (inactive). On the same count and under the same terms, next, `Nc1ncccc1-c1nc2ccc(-c3ccccc3)nc2n1-c1ccc(C2(N)CCC2)cc1`: 7.73% (inactive). Still for that read-out and setting: next, `O=C(O)C1(Cc2cccc(Nc3nccs3)n2)CCC(Oc2cccc(Cl)c2F)CC1` (stereo unspecified): 8.13% (inactive). Regarding `CCOc1ccn(-c2ccc(F)cc2)c(=O)c1C(=O)Nc1ccc(Oc2ccnc(N)c2Cl)c(F)c1`, the Potency is 0.0153 µM (active). Regarding `O=C(Nc1cc(C(F)(F)F)ccc1N1CCCCC1)c1ccncc1`, the “activity change, negative = inhibition” value is 8.94% (inactive).

With `COc1cc(N2CCC(N3CCN(C)CC3)CC2)ccc1Nc1ncc(Cl)c(Nc2ccccc2P(C)(C)=O)n1`, the “activity change, negative = inhibition” value was 7.47% (inactive).

As to `COc1cc2c(Oc3ccc(NC(=O)C4(C(=O)Nc5ccc(F)cc5)CC4)cc3F)ccnc2cc1OCCCN1CCOCC1`, the “activity change, negative = inhibition” value was 9.04% (inactive).

As for `COc1cc2c(cc1OC)-c1[nH]nc(Nc3cccc(F)c3)c1C2`, the “activity change, negative = inhibition” value was 9.15% (inactive). On the same count and under the same terms, the result for `O=C(NC1CCNCC1)c1[nH]ncc1NC(=O)c1c(Cl)cccc1Cl` reads 9.1% (inactive); that for `O=S(=O)(/N=C/c1c(O)ccc2ccccc12)c1cccs1`, 7.8% (inactive). The same measure, in the same setting: the result for `Cc1cc(F)ccc1-c1nc(NC(CO)CO)nc2c1ccc(=O)n2-c1c(F)cccc1F` reads 9.07% (inactive); that for `Cc1cc(NC(=O)c2ccc(C)c(Nc3nccc(-c4cccnc4)n3)c2)cc(-n2cnc(C)c2)c1`, 8.62% (inactive). On the same count and under the same terms, next, `COc1cc2nccc(Oc3ccc(NC(=O)Nc4ccc(F)cc4F)c(F)c3)c2cc1OC`: 9.06% (inactive); `CC(C)(C)n1nc(-c2cccc3ccccc23)c2c(N)ncnc21`: 8.74% (inactive). Turning to `COc1ccc(CNC(=O)Nc2ncc([N+](=O)[O-])s2)cc1`, the “activity change, negative = inhibition” value was 9.14% (inactive). As for `COc1cc(N2CCOCC2)ccc1Nc1ncc(Cl)c(Nc2ccccc2NS(C)(=O)=O)n1`, the “activity change, negative = inhibition” value was -15.9% (inactive). Same read-out and setting: the result for `O=C1C(c2c(O)[nH]c3ccccc23)=Nc2ccccc21` reads 9.08% (inactive); that for `CO[C@H]1/C=C/O[C@@]2(C)Oc3c(C)c(O)c4c(O)c(c(/C=N\N5CCN(C6CCCC6)CC5)c(O)c4c3C2=O)NC(=O)/C(C)=C\C=C\[C@H](C)[C@H](O)[C@@H](C)[C@@H](O)[C@@H](C)[C@H](OC(C)=O)[C@@H]1C`, 8.13% (inactive). Still for that read-out and setting: the result for `CN1CCN(CCOc2cc(OC3CCOCC3)c3c(Nc4c(Cl)ccc5c4OCO5)ncnc3c2)CC1` reads 7.41% (inactive). As for `O=C1CCC(N2C(=O)c3ccccc3C2=O)C(=O)N1` (stereo unspecified), the “activity change, negative = inhibition” value was 8.93% (inactive).

For the compound `Cc1[nH]nc2ncc(C(=O)N3CCC[C@H]3c3ccc(Cl)cc3)cc12`, the “activity change, negative = inhibition” value is 8.86% (inactive).

These data come from PubChem BioAssay AID1963321 (National Center for Advancing Translational Sciences (NCATS), 2024).
